# About 83,000 compounds went through this panel and 20% of them were active in at least one assay; those are over-represented in the sample as a whole.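 Single-concentration screen, 48 h exposure, 96-well plates. Endpoint: percent growth. Below 10 = active.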 Values without a mark were called inactive. Activity calls are given as the source filed them.
# System: NCI-H23 lung
# Experiment: NCI-60 one-dose screen, 48 h (100 = growth as untreated, 0 = no growth, -100 = all killed)
# Conditions: 10 µM unless noted
row,Structure (SMILES),growth
1,Nc1nc(=S)c2ncn(C3OC(COP(=O)(O)O)C(O)C3O)c2[nH]1 (configuration not stated),14.5%
2,COc1ccc(/C=N/NC(=O)CCN2c3ccccc3Sc3ccccc32)cc1,75.6%
3,c1cnc2[nH]cc(-c3csc(-c4cn(CCCN5CCOCC5)c5ccccc45)n3)c2c1,68.1%
4,S=C1CCSC(=S)N1CCCN1C(=S)CCSC1=S,81.1%
5,COc1ccc(C(=O)Nc2ncc(Cc3ccc(F)cc3)s2)cc1,30.7%
6,C=C1C(=O)O[C@H]2[C@H]1CC/C(COC(=O)NCc1cc[nH]c1)=C\CC[C@@]1(C)O[C@@H]21,85.8%
7,CN(C)CCCC1(c2ccc(F)cc2)OCc2cc(-c3cccc4[nH]ccc34)ccc21 (configuration not stated),75.2%
8,COC(C(=O)[C@@H](O)[C@@H](C)O)[C@@H]1Cc2cc3cc(O[C@H]4C[C@@H](O[C@H]5C[C@@H](O)[C@H](O)C(C)O5)[C@H](O)C(C)O4)c(C)c(O)c3c(O)c2C(=O)[C@H]1O[C@H]1C[C@@H](O[C@H]2C[C@@H](O[C@H]3C[C@@H](O)[C@H](OC)C(C)O3)[C@@H](O)C(C)O2)[C@H](O)C(C)O1 (some centres not stated),-30.6% (active)
9,CCNc1cc(-c2cccc(OC(F)(F)F)c2)nc2ccc(N3CCCC3)cc12,7.13% (active)
10,CCNc1nc(-c2ccc(Cl)c(OC)c2)c(-c2ccnc(NCCCNS(=O)(=O)c3ccc(Cl)cc3)n2)s1,83.7%
11,Cc1nc2c(=O)[nH]c(SCC(=O)Nc3cccc(F)c3)nc2[nH]c1=O,100%
12,Cc1ccc(-c2nc3nc(-c4ccc(F)cc4)nc(N4CCNCC4)c3o2)cc1,94.4%
13,O=C(/C=C(/C=C/c1cccc2[nH]ccc12)OB(F)F)/C=C/c1cccc2[nH]ccc12,-34.8% (active)
14,Oc1c(Cl)cc(Cl)c2ccc(Cn3cc(-c4cc(C(F)(F)F)cc(C(F)(F)F)c4)nn3)nc12,77.3%
15,CC[C@@H](C(=O)[C@@H](C)[C@@H](O)[C@H](C)[C@@H]1O[C@@H]([C@@H](CC)C(=O)NCCc2ccc(F)cc2)CC[C@@H]1C)C1O[C@]2(C=CC(=O)[C@]3(CC[C@@](C)([C@H]4CC[C@](O)(CC)[C@H](C)O4)O3)O2)[C@H](C)C[C@@H]1C (some centres not stated),24.8%
16,c1cc2[nH]ncc2cc1-c1nc2ccc3[nH]ncc3c2c2c1CCCC2,12.9%
17,C#CCOc1cccc(Nc2ncnc3c(NC(=O)C=C)cccc23)c1,38.9%
18,N#Cc1cnc(NCCc2ccncc2)nc1-n1cnc2ccccc21,76%
19,CCOC(=O)c1c(NC(=O)c2ccc(C(C)C)cc2)sc2c(CN(C)C)c(O)ccc12,82.2%
20,COc1ccc(N2CCC(=O)NC2=S)cc1,96.2%
21,Oc1c(Cl)cc(Cl)c2ccc(Cn3cc(-c4cc(F)cc(F)c4)nn3)nc12,92.3%
22,CO/N=C(/C)c1ccc(NC(=O)CSc2nnc(-c3ccncc3)n2-c2ccccc2)cc1,46.9%
23,O=C1c2cccnc2C(=O)c2c1c(C(=O)NCCn1ccnc1)c1ccccn21,5.02% (active)
24,O=C1NC(=O)c2c1c1c3ccccc3ccc1c1[nH]c3ccc(Br)cc3c21,2.08% (active)
25,Cc1ccc(-c2nc3nc(-c4ccccc4)nc(N4CCNCC4)c3o2)cc1,-73.7% (active)
26,CC(C)(C)n1cc(-c2ccnc(NCCNS(=O)(=O)c3cccc(F)c3)c2)c(-c2ccccc2)n1,79.1%
27,Cc1c(-n2nnc(-c3nc4ccccc4s3)c2N)c(=O)n(-c2ccccc2)n1C,93.3%

# System: NCI-H322M lung
# Experiment: as above
# Conditions: 10 µM unless noted
row,Structure (SMILES),growth
1,Cc1ccc(Cl)cc1Nc1nc(C(F)(F)F)ccc1C(=O)N/N=C/c1cccnc1,25.1%
2,Fc1ccc(-c2nn(-c3ccccc3)cc2-c2nc3ccccc3o2)cc1,107%
3,CCOC(=O)C(=Cc1cccc(Br)c1)C(=O)OCC,65.5%
4,COc1cccc(NC(=O)Cn2cc(CN3CCN(c4ccnc5cc(Cl)ccc45)CC3)nn2)c1,91.2%
5,CCOC(=O)c1cc2c(=O)oc3ccccc3c2oc1=O,100%
6,O=C(Nc1cc(Cl)ccc1O)c1ccc(Nc2ccnc(C(F)(F)F)c2)cc1,61.7%
7,C=C(C)[C@@H]1CC[C@]2(C(=O)O)CC[C@]3(C)[C@H](CC[C@@H]4[C@@]5(C)C[C@@H](Cc6cn(CCO[C@@H]7O[C@H](COC(C)=O)[C@H](OC(C)=O)[C@H](OC(C)=O)[C@H]7OC(C)=O)nn6)[C@H](O)C(C)(C)[C@@H]5CC[C@]43C)[C@@H]12,82.7%
8,CC(C)CCC[C@@H](C)[C@H]1CC[C@H]2[C@@H]3CC=C4C[C@@H](C(C(=O)O)C(=O)O)CC[C@]4(C)[C@H]3CC[C@]12C,-0.312% (active)
9,O=S(=O)(Nc1ccc(Cl)cc1)c1ccc(-c2cnc(C3CC3)o2)cc1,44%
10,C#CCOc1ccc2ncnc(Nc3ccc(NC(=O)CCl)cc3)c2c1,51.6%
11,CCOC(=O)C1=C(NC)OCC1=O,100%
12,COC(=O)c1c2c(c(C)[n+]([O-])c1C)C(=O)C=C(NCc1ccc(Br)cc1)C2=O,-14.9% (active)
13,CCN(CC)CCOc1ccc(-c2c(-c3ccccc3)c(=O)oc3ccccc23)cc1,110%
14,Nc1nc(=S)c2ncn(C3OC(COP(=O)(O)O)C(O)C3O)c2[nH]1 (configuration not stated),53.2%
15,COc1ccc(/C=N/NC(=O)CCN2c3ccccc3Sc3ccccc32)cc1,83.4%
16,c1cnc2[nH]cc(-c3csc(-c4cn(CCCN5CCOCC5)c5ccccc45)n3)c2c1,80.2%
17,S=C1CCSC(=S)N1CCCN1C(=S)CCSC1=S,113%
18,COc1ccc(C(=O)Nc2ncc(Cc3ccc(F)cc3)s2)cc1,34.6%
19,C=C1C(=O)O[C@H]2[C@H]1CC/C(COC(=O)NCc1cc[nH]c1)=C\CC[C@@]1(C)O[C@@H]21,89.5%
20,CN(C)CCCC1(c2ccc(F)cc2)OCc2cc(-c3cccc4[nH]ccc34)ccc21 (configuration not stated),61.5%

row,Structure (SMILES),growth
1,COC(C(=O)[C@@H](O)[C@@H](C)O)[C@@H]1Cc2cc3cc(O[C@H]4C[C@@H](O[C@H]5C[C@@H](O)[C@H](O)C(C)O5)[C@H](O)C(C)O4)c(C)c(O)c3c(O)c2C(=O)[C@H]1O[C@H]1C[C@@H](O[C@H]2C[C@@H](O[C@H]3C[C@@H](O)[C@H](OC)C(C)O3)[C@@H](O)C(C)O2)[C@H](O)C(C)O1 (some centres not stated),5.34% (active)
2,CCNc1cc(-c2cccc(OC(F)(F)F)c2)nc2ccc(N3CCCC3)cc12,22.1%
3,CCNc1nc(-c2ccc(Cl)c(OC)c2)c(-c2ccnc(NCCCNS(=O)(=O)c3ccc(Cl)cc3)n2)s1,101%
4,Cc1nc2c(=O)[nH]c(SCC(=O)Nc3cccc(F)c3)nc2[nH]c1=O,106%
5,Cc1ccc(-c2nc3nc(-c4ccc(F)cc4)nc(N4CCNCC4)c3o2)cc1,87.7%
6,O=C(/C=C(/C=C/c1cccc2[nH]ccc12)OB(F)F)/C=C/c1cccc2[nH]ccc12,0.979% (active)
7,Oc1c(Cl)cc(Cl)c2ccc(Cn3cc(-c4cc(C(F)(F)F)cc(C(F)(F)F)c4)nn3)nc12,103%
8,CC[C@@H](C(=O)[C@@H](C)[C@@H](O)[C@H](C)[C@@H]1O[C@@H]([C@@H](CC)C(=O)NCCc2ccc(F)cc2)CC[C@@H]1C)C1O[C@]2(C=CC(=O)[C@]3(CC[C@@](C)([C@H]4CC[C@](O)(CC)[C@H](C)O4)O3)O2)[C@H](C)C[C@@H]1C (some centres not stated),76.7%
9,c1cc2[nH]ncc2cc1-c1nc2ccc3[nH]ncc3c2c2c1CCCC2,23.7%
10,C#CCOc1cccc(Nc2ncnc3c(NC(=O)C=C)cccc23)c1,54.9%
11,N#Cc1cnc(NCCc2ccncc2)nc1-n1cnc2ccccc21,35%
12,CCOC(=O)c1c(NC(=O)c2ccc(C(C)C)cc2)sc2c(CN(C)C)c(O)ccc12,79.2%
13,COc1ccc(N2CCC(=O)NC2=S)cc1,112%
14,Oc1c(Cl)cc(Cl)c2ccc(Cn3cc(-c4cc(F)cc(F)c4)nn3)nc12,111%
15,CO/N=C(/C)c1ccc(NC(=O)CSc2nnc(-c3ccncc3)n2-c2ccccc2)cc1,84.9%
16,O=C1c2cccnc2C(=O)c2c1c(C(=O)NCCn1ccnc1)c1ccccn21,22.3%
17,O=C1NC(=O)c2c1c1c3ccccc3ccc1c1[nH]c3ccc(Br)cc3c21,21%
18,Cc1ccc(-c2nc3nc(-c4ccccc4)nc(N4CCNCC4)c3o2)cc1,-95.9% (active)
19,CC(C)(C)n1cc(-c2ccnc(NCCNS(=O)(=O)c3cccc(F)c3)c2)c(-c2ccccc2)n1,97.8%
20,Cc1c(-n2nnc(-c3nc4ccccc4s3)c2N)c(=O)n(-c2ccccc2)n1C,100%
